# Assays:
# Assay in all cases: PBM binding z-score (relative to random genomic background probes); higher = stronger binding; sequences stand for … in GC…GCGATTGACAGCGTAGAATGAAGG
# [1] = test system: FXR:RXRa (NR concentration 270 nM, RXRa partner concentration 90 nM)
# Summary of the method: (§1)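 Regression normalization was applied to scanned fluorescence from custom Agilent 4×180K protein-binding microarrays. Before scanning, arrays were incubated 1 h with ligand-free nuclear receptor dimers, and binding was detected with antibodies against each partner (one per run). Binding z-scores use the random background probes as reference.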
# [2] = test system: LXRa:RXRa (NR concentration 270 nM, RXRa partner concentration 90 nM)
# Summary of the method: as §1
# [3] = test system: LXRa homodimer (NR concentration 270 nM)
# Summary of the method: as §1
# [4] = test system: LXRb:RXRa (NR concentration 270 nM, RXRa partner concentration 90 nM)
# Summary of the method: as §1
# [5] = test system: LXRb homodimer (NR concentration 270 nM)
# Summary of the method: as §1
# [6] = test system: PPARa:RXRa (NR concentration 270 nM, RXRa partner concentration 90 nM)
# Summary of the method: as §1
# [7] = test system: PPARg:RXRa (NR concentration 180 nM, RXRa partner concentration 90 nM)
# Summary of the method: as §1
# [8] = test system: PPARg:RXRa 270nM:90nM, anti-RXR (NR concentration 270 nM, RXRa partner concentration 90 nM)
# Summary of the method: as §1
# [9] = test system: PPARg:RXRa 30nM:10nM, anti-RXR (NR concentration 30 nM, RXRa partner concentration 10 nM)
# Summary of the method: as §1
# [10] = test system: PPARg:RXRa 90nM:30nM, anti-RXR (NR concentration 90 nM, RXRa partner concentration 30 nM)
# Summary of the method: as §1
# [11] = test system: PPARg:RXRa DBDmut IVT, anti-RXR (DBD mutation: RXRa K156A/R161A, NR concentration 270 nM, RXRa partner concentration 90 nM)
# Summary of the method: as §1
# [12] = test system: PPARg:RXRa IVT, anti-PPARg (NR concentration 270 nM, RXRa partner concentration 90 nM)
# Summary of the method: as §1
# [13] = test system: PPARg DBDmut:RXRa IVT, anti-PPARg (DBD mutation: PPARg1 K132A/R137A, NR concentration 270 nM, RXRa partner concentration 90 nM)
# Summary of the method: as §1
# [14] = test system: PPARg DBDmut IVT, anti-PPARg (DBD mutation: PPARg1 K132A/R137A, NR concentration 270 nM)
# Summary of the method: as §1
# [15] = test system: PPARg homodimer (NR concentration 180 nM)
# Summary of the method: as §1
# [16] = test system: PXR:RXRa (NR concentration 270 nM, RXRa partner concentration 90 nM)
# Summary of the method: as §1
# [17] = test system: PXR homodimer (NR concentration 270 nM)
# Summary of the method: as §1
# [18] = test system: RARa:RXR (NR concentration 270 nM, RXRa partner concentration 90 nM)
# Summary of the method: as §1
# [19] = test system: RARa homodimer (NR concentration 270 nM)
# Summary of the method: as §1
# [20] = test system: RARb:RXRa (NR concentration 270 nM, RXRa partner concentration 90 nM)
# Summary of the method: as §1
Sequence,PBM binding z-score [1],PBM binding z-score [2],PBM binding z-score [3],PBM binding z-score [4],PBM binding z-score [5],PBM binding z-score [6],PBM binding z-score [7],PBM binding z-score [8],PBM binding z-score [9],PBM binding z-score [10],PBM binding z-score [11],PBM binding z-score [12],PBM binding z-score [13],PBM binding z-score [14],PBM binding z-score [15],PBM binding z-score [16],PBM binding z-score [17],PBM binding z-score [18],PBM binding z-score [19],PBM binding z-score [20]
TCATATAGGTAAATGCTAGGTAAAAGTCCGATCT,1.25,1.02,0.456,0.888,0.06,1.36,0.914,2.29,3.89,2.93,4.04,2.3,0.817,0.766,0.885,0.727,0.893,0.814,1.8,0.393
CTCGAAAGGTCGTGCTCAGGTGAGTATACCAAAC,5.37,4.02,0.432,3.45,0.379,4.99,2.62,3.65,0.746,2.23,0.806,1.92,0.159,0.522,2.26,3.47,-0.155,4.39,0.399,3.9
CGTCCAAGGTCATAGGAGGTCAGCGAAGACAGAT,7.87,7.84,5.46,6.23,1.15,6.44,6.36,5.99,2.57,4.9,3.34,4.77,0.336,-0.611,4.47,7.04,3.83,6.41,2.5,5.66
ACAGTCAGGTGATGAAGGTAACTCAGGCTATCAT,0.11,-0.185,-0.351,-0.331,-0.338,0.116,0.349,-0.0826,0.0143,-0.0221,0.347,0.415,0.348,0.294,0.022,-0.36,-0.211,0.136,-0.284,0.503
TCTGCTAGGTCAATGATGGTCAGCTAATCTGCTA,2.48,2.82,-0.0629,1.38,-0.0652,2.69,1.53,2.35,1.77,2.05,3.8,3.49,0.246,-0.13,0.244,1.02,-0.71,1.46,-0.32,3.72
ACTATTAGTTGAGAAGAGGGCAACCGATAGGTTG,0.199,0.323,0.0723,-0.0222,0.248,0.44,0.56,0.246,0.12,0.365,0.072,0.463,1.02,0.853,0.882,0.779,0.445,0.623,1.19,1.32
ACTAATAGTTGAGACGAGGGCAACCGATAGGTTG,0.996,0.527,-0.147,0.288,0.0115,0.669,0.841,-0.0729,0.0984,0.103,-0.206,0.29,-0.296,0.434,-0.0381,2.33,0.121,1.08,-0.0731,1.34
CCTACTGGGCTAAAAAGGTCATTGATGCCGATAA,3.31,3.96,3.16,3.89,0.0245,4.67,2.38,3.6,1.21,2.6,2.24,2.86,-0.829,-0.574,2.32,4.35,1.23,4.77,0.346,3.82
CCGAGTAGGTTATGGGGCATTCCGGCAACGGTGA,0.0637,0.227,-0.224,0.574,-0.279,1.97,3.05,4.51,1.83,3.99,3.2,3.14,0.204,-0.0547,0.995,-0.218,-0.17,0.0767,0.0897,0.966
CCTGCTAGGTCATGGTCAGATAATCTACAGTATG,3.8,2.5,0.343,1.93,0.146,3.64,2.85,2.71,0.675,1.95,4.17,3.84,0.574,0.147,1.88,1.35,-0.264,2.59,0.0727,3.92
GCTTGTCGATCAAGGTTAAGAAAGACTAAGCTAA,0.467,0.896,-0.687,0.589,-0.963,1.17,-0.154,0.57,0.0048,0.112,-0.33,0.582,0.163,0.0381,-0.626,0.592,-0.652,0.89,-0.654,0.682
TCATATAGGTAAAAGGTGAATGTCGGTGTGGTAA,1.81,1.79,0.481,1.93,0.156,5.2,8.83,8.55,8.35,9.06,5.52,5.08,1.42,1.7,1.98,1.71,0.679,2.97,1.84,1.86
TAGCCTAGGTCATTCAGGGGCCAGTCTAGAAAGC,4.72,3.65,0.514,2.84,0.819,3.29,1.75,2.25,-0.0756,1.15,1.37,2.68,0.235,0.0209,2,2.58,-0.494,3.47,-0.518,3.75
TGATATAGGTAAAGGTGAAAGTCGAACGATATGA,1.07,1.26,0.291,1.47,0.036,3.47,5.08,5.2,3.64,5.25,4.83,5.52,1.32,0.962,2.3,0.991,0.297,1.93,1.63,1.8
ACTCGGAGGACAAAGGTCAAAGCTACGCCAGTGA,6.13,5.86,4.17,5.35,1.64,6.23,8.63,7.42,6.79,8.13,1.44,4.45,-0.163,-0.288,3.24,5.4,0.776,6.35,0.304,5.24
GCTTACGGATCAAAGGTTATAGCATGAATAGAAT,1.93,2.43,0.189,2.49,-0.332,4.12,5.77,6.43,4.61,7.07,-0.119,1.82,0.708,0.266,0.616,2.38,-0.00589,3.61,0.0862,1.42
ATACCAAGGTGAGCGTGAGGTCGTTGATACTAAC,1.64,1.3,0.0516,1.31,-0.401,2.05,1.03,0.903,0.0304,0.391,1.54,2.2,0.262,-0.46,0.827,3.26,0.571,2.34,0.154,1.97
CCTACTGGGCCATCAGGTCATTGCTATCAACGTT,1.55,1.63,1.36,1.64,-0.479,2.83,2.62,3.75,1.26,2.92,4.86,4.95,0.318,-0.34,1.02,1.75,0.209,2.17,-0.0297,2.35
TCTTGTAGACCAATAGAGGTTAAGAAAGTGCGCT,0.806,3.66,0.598,1.84,0.292,2.14,0.00378,1.69,2.88,1.93,2.08,1.7,0.86,0.346,0.191,3.17,0.469,1.6,0.38,1.01
CGAACGAGGGCATGAGTTGATCGCAAATGCCGAT,0.394,0.374,-0.273,0.109,-0.729,1.45,1.22,1.32,0.129,0.937,2.91,2.12,0.532,-0.694,-0.0725,0.503,-0.144,0.222,-0.96,1.86
CAAACTAAGTCACCGGAAGGTCAAAGTCCGCATG,3.59,3.86,3.92,3.75,1.12,4.07,2.05,2.78,0.812,2.18,2.44,2.88,0.787,1.14,2.8,3.98,1.63,4.43,1.48,3.46
CCTAGATGGTCAAGGTCACACACGCTATAGGTAC,4.6,3.62,2.05,3.69,0.665,4.2,3.13,3.56,1.34,2.46,1.66,3.08,1.08,0.88,3.58,4.21,2.09,4.57,2.52,4.29
ATCTCTAGGTAAAGTTCAGAGAAAGATCGATAGA,1.31,1.89,1.72,1.3,0.639,2.4,3.54,4.66,2.76,4.68,2.15,2.79,1.18,0.787,2.17,2.04,1.86,1.25,1.48,2.51
ATCTCTAGGTAAAAATTCAGTGAATCCCGAGGAT,0.0972,-0.215,-0.0718,-0.277,0.956,0.272,0.62,1.34,0.671,1.1,1.24,1.17,1.27,1.13,0.243,-0.0506,-0.317,-0.0791,0.766,0.165
CGAACTAGGTGAGAACAGGACAGTGAAGGATGAT,-0.071,-0.292,-0.107,-0.534,-0.796,1.57,2.76,2.11,0.836,1.12,6.37,5.97,0.979,0.431,0.246,0.0752,0.241,0.486,0.275,0.285
CAAACTAGGTCACAGAGGTCAAATTCCGTGCGTA,7.61,6.88,8.33,6.71,3.6,6.59,10.5,8.65,7.13,8.61,8.77,8.98,8.04,3.55,6.47,7.14,12.3,7.83,3.22,5.4
TCAAATAGGTAAATGCTAGGTGAAAGTCCGATCT,1.32,0.737,-0.0235,0.834,-0.239,1.52,0.685,2.74,4.4,3.68,3.54,2.47,0.483,0.699,0.99,0.653,0.443,1.16,1.43,0.7
CCTAGCAGGCCAGGGTCTCTCAAGCATTTCGCTT,-0.78,-0.742,-0.767,-0.956,-1.15,-0.63,-0.954,-0.991,-1.16,-1.4,-0.0358,-0.785,-1.73,-1.57,-0.714,-0.908,-0.933,-0.825,-1.17,-0.0781

# Reference: the supplement of paper PMC6555819
